Cruzain Triton – cruzain (T. cruzi) inhibition with detergent; purified cruzain, Z-FR-AMC fluorescence, 0.01% Triton; Potency, µM, for the others: max response, negative = inhibition, most hits filed as inhibitors; P25779; AID 1478; 200,000 tested, 0.43% active;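 further: plate controls were neutral wells for no effect and buffer without enzyme for full effect; nearly all actives have a fitted effect of over 40% in size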
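15 min RT preincubation of 1.5 nM cruzain with compound, then 2 uM Z-FR-AMC added; kinetic AMC fluorescence, 60 s delta. Triton X-100 0.01%, pH 5.5.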
Cruzain noTriton – cruzain (T. cruzi) inhibition without detergent. P25779. purified cruzain, Z-FR-AMC fluorescence, no detergent. Potency, µM, without a hit: max response, negative = inhibition, most hits filed as inhibitors. 200,000 tested, 2.3% active. AID 1476;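 further: plate controls were enzyme without inhibitor for no effect and buffer without enzyme for full effect; nearly all actives have a fitted effect of over 40% in size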
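Purified cruzain at 1.5 nM, pre-incubated 15 min with compound at room temperature in 100 mM sodium acetate pH 5.5, 5 mM DTT, 0.00005% Triton X-100. Reaction started with 2 uM Z-FR-AMC; AMC fluorescence increase over 60 s gives rate.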
Papain inh – papain (Carica papaya) inhibition counter-screen; Potency, µM, for the others: max response, negative = inhibition, usual class: inhibitors; 410 tested, 41% active; AID 2161; purified papain, Z-FR-AMC fluorescence cleavage; shares compounds with Cruzain Triton;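 further: 0% = no-compound wells and -100% = no-enzyme wells; nearly all actives have a fitted effect of over 35% in size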
Target sequence (P00784 whole entry, looked up): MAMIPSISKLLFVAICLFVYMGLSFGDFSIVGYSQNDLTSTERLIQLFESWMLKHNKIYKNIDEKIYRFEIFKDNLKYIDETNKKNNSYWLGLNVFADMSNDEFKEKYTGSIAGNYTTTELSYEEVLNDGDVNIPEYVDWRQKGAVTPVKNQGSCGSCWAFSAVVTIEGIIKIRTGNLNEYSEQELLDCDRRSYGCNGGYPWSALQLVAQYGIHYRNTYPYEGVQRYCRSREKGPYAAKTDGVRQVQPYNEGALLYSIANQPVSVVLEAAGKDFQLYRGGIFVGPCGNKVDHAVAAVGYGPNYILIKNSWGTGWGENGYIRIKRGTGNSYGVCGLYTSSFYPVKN
An asterisk follows results filed as active; u = inconclusive; x = not tested or not shown. Only some compounds are listed: those with a hit (about 2.5% of all), similar ones and a draw of the others. The call rests on the fitted dose curve; in most records, active means well fitted curve in the direction sought with a large enough effect; inconclusive means small, poorly fitted or top-dose-only effect, or another doubt; inactive means no such curve, though single readings can be large; an effect the other way counts as inactive or inconclusive. Potency means the concentration at half of the fitted maximal effect.

SMILES	Cruzain Triton	Cruzain noTriton	Papain inh
CCN(CC)C(=O)c1sc(NC(=O)C2c3ccccc3Oc3ccccc32)c(C(=O)OC(C)C)c1C	-1%	-7%	x
CCOc1ccc(CNC(=O)CCC(=O)N2CC3CCCN3c3ccccc32)cc1 (centres undefined)	-3%	3%	x
CCc1ccccc1NC(=O)CSc1nnc([C@@H](N)Cc2c[nH]c3ccccc23)o1	10µM*	10µM*	7%
O=C1C2=C(Nc3ccccc3SC2c2ccccc2C(F)(F)F)c2ccccc21 (centres undefined)	-8%	u	x
O=c1cc(-c2cccc(Br)c2)nc(-c2ccccc2F)o1	8.9µM*	10µM*	1%
O=C(Nc1ccc(O)c(-c2nc3ccccc3o2)c1)c1ccc(Br)cc1	0%	-2%	x
COC(=O)c1sc2cc(C(F)(F)F)cnc2c1-c1ccccc1	3%	0%	x
Cc1cccc(OCC(=O)NCc2ccncc2)c1C	-3%	-1%	x
CCOC(=O)c1c(NC(=O)COc2ccccc2Br)sc2c1CCCCC2	-6%	2%	x
COc1ccccc1-c1nn2c(-c3cc(-c4ccccc4)n[nH]3)nnc2s1	x	x	35µM*
CCOc1cccc(C2c3[nH]c4ccccc4c3CCN2C(=O)CSc2ccccc2)c1 (centres undefined)	3%	u	x
Nc1nonc1C(=O)N/N=C/c1ccc(-c2cccc([N+](=O)[O-])c2)o1	-11%	-16%	x
CCOc1cc(C2c3c(-c4ccccc4O)n[nH]c3C(=O)N2Cc2cccnc2)ccc1O (centres undefined)	-2%	3%	x
Cc1ccc2[nH]c(=O)c(CN(Cc3ccccc3)Cc3nnnn3Cc3ccco3)cc2c1	x	x	-13%
O=C(/C=C/c1ccccc1)NC(NC(=S)Nc1ccc(Cl)cc1)C(Cl)(Cl)Cl (centres undefined)	-1%	u	x
CC(C)CC(=O)OC1C(N2CCOCC2)c2c(ccc(/C=C/C(=O)N3CCOCC3)c2O)OC1(C)C (centres undefined)	-24%	u	14µM*
COc1ccc(C)cc1S(=O)(=O)Nc1cccc(-c2ccc(N3CCCC3)nn2)c1	-2%	15%	x
CCc1ccc(OCCCn2c(CCNC(=O)C3CCCCC3)nc3ccccc32)cc1	x	x	16µM*
CCOc1cc(-c2ccc(OC(=O)c3ccccc3F)cc2)cc(=O)c2c(C)oc(C)c12	-15%	u	x
CNC(=O)c1ccc2nc(-c3ccco3)c(-c3ccco3)nc2c1	x	x	32µM*
COC(=O)c1ccc(C(=O)OC)c(NC(=O)c2ccc(-c3ccccc3)s2)c1	-3%	3%	x
COc1ccccc1CNc1nc2c(S(=O)(=O)c3ccccc3)nnn2c2ccc(Cl)cc12	-3%	12%	x
O=C(COC(=O)CNC(=O)C1CCCCC1)NC1CC1	x	x	25µM*
CCOc1ccc(/C=C/c2nc(C#N)c(N3CCCCCC3)o2)cc1	-3%	-21%	x
Cc1ccc2c(=O)cc(C(=O)Nc3cccc(C(F)(F)F)c3)oc2c1C	0%	-7%	x
SMILES	Cruzain Triton	Cruzain noTriton	Papain inh
CN1CCc2nc(SCC(=O)Nc3ccc(OC(F)(F)F)cc3)c(C#N)c(-c3cccs3)c2C1	-5%	u	x
CN(C)S(=O)(=O)c1cccc(-c2nn(-c3ccccc3)cc2/C=C2\SC(=S)NC2=O)c1	-13%	16%	x
COc1cc(/C=C(/C#N)c2nc3ccccc3[nH]2)ccc1Oc1ncccc1[N+](=O)[O-]	3%	u	x
COC(=O)C(Cc1c[nH]c2ccccc12)NC(=O)COc1ccc(Cl)cc1Cl (centres undefined)	-14%	4%	x
COc1ccccc1NS(=O)(=O)c1ccc(N/N=C(\C)C(C)C)c([N+](=O)[O-])c1	-5%	-2%	x
CCNC(=O)c1cnc2sc(N3CCCCCC3)nn2c1=O	-4%	1%	x
CCOc1ccc(C(=O)c2cn(CC(=O)Nc3ccc4c(c3)OCCO4)c3ccc(OC)cc3c2=O)cc1	-3%	2%	x
COc1cc(OC)c(NS(=O)(=O)c2ccc3c(c2)CCCN3C(C)=O)cc1Cl	-7%	18%	x
COc1cc(NC(=O)Cc2noc3ccccc23)cc(OC)c1OC	-3%	27%	x
CCOC(=O)c1c(NC(=O)c2ccc(C)cc2)sc2c1CCCCC2	0%	-1%	x
COc1ccc(-c2nn(CCC(=O)O)cc2/C=C2\SC(N)=NC2=O)cc1OC	-4%	3%	x
CCOC(=O)CSc1nc(-c2ccc(OC)cc2)cc(C(F)(F)F)c1C#N	-3%	-3%	x
CC(C)COC(=O)c1nnsc1NC(=O)Nc1ccccc1	3%	16µM*	12%
Cc1ccsc1/C=C1/SC(N2CCOCC2)=NC1=O	-6%	-1%	x
CN(Cc1c(O)ccc2c1oc(=O)c1ccccc12)C1CCCCC1	-20%	-26%	x
